Experimental findings from PubChem BioAssay (NCI) are described below.

Common to all, as to test: NCI-60 one-dose screen, 48 h (100 = growth as untreated, 0 = no growth, -100 = all killed)
The test system of one assay is HCT-15 colon. The following applies: 10 µM unless noted.
The subject of the next assay is HT29 colon. The following applies: 10 µM unless noted.
The subject of another assay is SNB-75 CNS. The following applies: 10 µM unless noted.
A further assay has as its system SNB-19 CNS. The following applies: 10 µM unless noted.
In the next assay the test system is PC-3 prostate. The following applies: 10 µM unless noted.
A further assay relates to SK-MEL-5 melanoma. The following applies: 10 µM unless noted.
A further assay deals with UACC-62 melanoma. The following applies: 10 µM unless noted.
The test system of a further assay is LOX IMVI melanoma. The following applies: 10 µM unless noted.
The subject of a further assay is SK-MEL-28 melanoma. The following applies: 10 µM unless noted.
A further assay has as its system SK-MEL-2 melanoma. The following applies: 10 µM unless noted.
Another assay has as its system SN12C renal. The following applies: 10 µM unless noted.
The subject of the next assay is UO-31 renal. The following applies: 10 µM unless noted.
For another assay, the system named is TK-10 renal. The following applies: 10 µM unless noted.
The subject of the next assay is ACHN renal. The following applies: 10 µM unless noted.
Another assay has as its system CAKI-1 renal. The following applies: 10 µM unless noted.
The subject of the next assay is A498 renal. The following applies: 10 µM unless noted.
The next assay concerns MOLT-4 leukemia. The following applies: 10 µM unless noted.
The test system of another assay is U251 CNS. The following applies: 10 µM unless noted.
For a further assay, the system named is EKVX NSCLC. The following applies: 10 µM.
For another assay, the system named is CCRF-CEM leukemia. The following applies: 10 µM.

The panel holds about 83,000 compounds, 20% with a hit somewhere; the sample as a whole holds those more often.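 A percent growth of 40 corresponds to 60% growth inhibition; 0 means no net growth; -100 means all cells died. Active threshold: below 10.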 A number with no mark means an inactive call. Calls of active or inactive are those of the source.

For `COC(=O)c1c[n+]([O-])ccc1OC`, the growth in the assay on HCT-15 colon is 103%; in the assay on HT29 colon, 107%; with SNB-75 CNS, 96.6%; in the assay with SNB-19 CNS it was 101%; with PC-3 prostate, 99.5%; in the assay on SK-MEL-5 melanoma, 99.7%. In addition, the growth in the assay with UACC-62 melanoma is 101%; with LOX IMVI melanoma, 104%; with SK-MEL-28 melanoma it was 91.4%; with SK-MEL-2 melanoma, 117%; in the assay with SN12C renal it was 98.2%; in the assay with UO-31 renal it was 85.2%. Besides, the growth in the assay on TK-10 renal was 102%; with ACHN renal, 108%; with CAKI-1 renal, 97.2%; in the assay on A498 renal, 111%; in the assay with MOLT-4 leukemia, -47.4% (active).
With `CCOC(=O)C(C)C(C)(O)c1ccccc1` (stereo not given), the growth in the assay with HCT-15 colon is 108%; with HT29 colon it was 106%; with SNB-75 CNS, 87.5%; in the assay on U251 CNS, 107%; in the assay on PC-3 prostate it was 99.9%; in the assay on SK-MEL-5 melanoma, 102%. Moreover, the growth was 97.4% with UACC-62 melanoma; 93.8% in the assay with LOX IMVI melanoma; 101% with SK-MEL-28 melanoma; 97.7% with SK-MEL-2 melanoma; 98.2% in the assay on SN12C renal; 78.5% with UO-31 renal. Also, the growth with ACHN renal is 111%; in the assay on CAKI-1 renal, 109%; in the assay on A498 renal it was 91.5%; with MOLT-4 leukemia it was 95.4%.
Take `Nc1ncn([C@@H]2O[C@H](CO)[C@@H](O)C2(F)F)c(=O)n1`: the growth in the assay with HCT-15 colon is 52.2%; with HT29 colon it was 70.1%; in the assay with SNB-75 CNS, 65%; in the assay with SNB-19 CNS it was 58.9%; in the assay with PC-3 prostate it was 63.6%; in the assay on SK-MEL-5 melanoma it was 70.8%. Besides, the growth was 47.3% in the assay with UACC-62 melanoma; 34.5% with LOX IMVI melanoma; 78.5% in the assay on SK-MEL-28 melanoma; 104% with SK-MEL-2 melanoma; 86.1% with EKVX NSCLC; 51.7% with SN12C renal. In addition, the growth in the assay with UO-31 renal is 39%; in the assay on TK-10 renal, 91.1%; in the assay on ACHN renal, 7.28% (active); in the assay with CAKI-1 renal, 27.9%; with A498 renal it was 38%; in the assay on CCRF-CEM leukemia, 23.7%. For the same compound, the growth in the assay on MOLT-4 leukemia is 35.6%.
Regarding `Cn1c2c(cc(S(=O)(=O)c3ccccc3)c1=O)CCc1c-2cnn1-c1ccc(Cl)cc1`, the growth in the assay on HCT-15 colon was 39.5%; with HT29 colon it was 16.8%; in the assay with SNB-75 CNS, -54.3% (active); with U251 CNS, 20.7%; with PC-3 prostate it was 28.8%; in the assay with SK-MEL-5 melanoma it was 6.71% (active). The growth in the assay on UACC-62 melanoma is 35.4%; in the assay with LOX IMVI melanoma, 6.82% (active); with SK-MEL-28 melanoma, -36.7% (active); in the assay with SK-MEL-2 melanoma, -9.09% (active); with EKVX NSCLC it was 5.95% (active); with UO-31 renal, -14.2% (active). Further, the growth was 34.6% in the assay on TK-10 renal; 6.4% (active) in the assay with ACHN renal; -14.5% (active) in the assay with A498 renal; 98.2% in the assay on CCRF-CEM leukemia; 57.5% in the assay with MOLT-4 leukemia.
Turning to `CCOc1ccc(Br)cc1/C=C(\C#N)c1ccc([N+](=O)[O-])cc1`, the growth is 84.7% with HCT-15 colon; 87.1% in the assay with HT29 colon; 22.1% in the assay on SNB-75 CNS; 67.3% in the assay on U251 CNS; 71.2% in the assay with PC-3 prostate; 81.8% in the assay with SK-MEL-5 melanoma. Besides, the growth with UACC-62 melanoma was 91.7%; in the assay with LOX IMVI melanoma it was 87.8%; with SK-MEL-28 melanoma it was 58.6%; in the assay on SK-MEL-2 melanoma, 88.6%; in the assay with SN12C renal, 85.3%; in the assay with UO-31 renal, 81.5%. The growth in the assay on ACHN renal was 68%; with CAKI-1 renal, 77.7%; with A498 renal, 80.2%; in the assay with MOLT-4 leukemia, 82.7%.
In the case of `Nc1nc2c(c3cnccc13)C(c1cccc(Cl)c1)Cc1cnccc1-2` (stereo not given), the growth was 7.84% (active) with HCT-15 colon; 4.99% (active) in the assay with HT29 colon; 21% in the assay on SNB-75 CNS; 29.2% in the assay with SNB-19 CNS; 12.8% in the assay on PC-3 prostate; -16.3% (active) in the assay with SK-MEL-5 melanoma. Also, the growth is 26.7% in the assay on UACC-62 melanoma; 8.05% (active) in the assay with LOX IMVI melanoma; 56% in the assay with SK-MEL-28 melanoma; 26.8% in the assay on SK-MEL-2 melanoma; 24.2% in the assay with EKVX NSCLC; 33.8% in the assay on SN12C renal. The growth was 26.1% in the assay on UO-31 renal; 23.9% in the assay with TK-10 renal; 15% in the assay with ACHN renal; -5.65% (active) in the assay on A498 renal; 13.3% in the assay with CCRF-CEM leukemia; 16.5% in the assay on MOLT-4 leukemia.
As to `COc1nc(OC)nc(-c2cc(C(=O)c3ccc(Br)cc3)n3cc(C)cc(C)c23)n1`, the growth is 90.7% in the assay on HCT-15 colon; 74.9% in the assay with HT29 colon; -32.2% (active) in the assay on SNB-75 CNS; 28.9% with SNB-19 CNS; 72.5% with PC-3 prostate; 87.8% with SK-MEL-5 melanoma. In addition, the growth is 92.1% with UACC-62 melanoma; 3.88% (active) in the assay on LOX IMVI melanoma; 84.7% in the assay on SK-MEL-28 melanoma; 68.1% in the assay with SK-MEL-2 melanoma; 68.1% in the assay on EKVX NSCLC; 48% in the assay on SN12C renal. For the same compound, the growth in the assay with UO-31 renal is 71%; in the assay on TK-10 renal, 82.1%; in the assay on ACHN renal, 18.5%; in the assay with CAKI-1 renal it was 64.8%; in the assay on A498 renal, 71.3%; in the assay on CCRF-CEM leukemia it was 83.8%. For the same compound, the growth in the assay on MOLT-4 leukemia was 96.6%.
For the compound `CCCCCSc1ccc2nc(NC(=O)OCCC)sc2c1`, the growth in the assay on HCT-15 colon was 26.1%; in the assay on HT29 colon, 15.9%; with SNB-75 CNS, 13.3%; in the assay with SNB-19 CNS, 40.9%; with PC-3 prostate it was 27.7%; in the assay on SK-MEL-5 melanoma, 17.7%. Besides, the growth in the assay on UACC-62 melanoma was 31.1%; in the assay with LOX IMVI melanoma it was 38.6%; in the assay on SK-MEL-28 melanoma it was 70.9%; in the assay with SK-MEL-2 melanoma, 51.7%; with EKVX NSCLC it was 34.2%; in the assay with SN12C renal it was 57.4%. Also, the growth with UO-31 renal is 51.8%; with TK-10 renal, 70.1%; in the assay with ACHN renal it was 42.8%; in the assay with CAKI-1 renal, 32.4%; in the assay on A498 renal, 11.2%; in the assay with CCRF-CEM leukemia, 20.3%. Moreover, in the assay on MOLT-4 leukemia, the growth is 30.7%.
As to `COc1cc2ncnc(-n3ncc4cc(NC(=O)Nc5ccc(Cl)c(Cl)c5)ccc43)c2cc1OC`, the growth with HCT-15 colon is -35.7% (active); in the assay with HT29 colon, -16.7% (active); in the assay with SNB-75 CNS, -57.7% (active); in the assay with SNB-19 CNS, 10.4%; in the assay with PC-3 prostate, -57.1% (active); in the assay with SK-MEL-5 melanoma, -82.8% (active). Also, the growth in the assay on UACC-62 melanoma was -68.5% (active); in the assay on LOX IMVI melanoma, -77.7% (active); in the assay on SK-MEL-28 melanoma, -70.9% (active); with SK-MEL-2 melanoma, -26.6% (active); in the assay on EKVX NSCLC, -16.1% (active); in the assay on SN12C renal it was 3.99% (active). Besides, the growth in the assay on UO-31 renal is -17.2% (active); in the assay with TK-10 renal, -14.1% (active); in the assay on ACHN renal it was -61.6% (active); with CAKI-1 renal, 8.96% (active); with A498 renal it was -22.7% (active); with CCRF-CEM leukemia it was 22.3%. Also, in the assay with MOLT-4 leukemia, the growth was 9.19% (active).
